{"source": "PubChem BioAssay (NCATS)", "key": {"[1]": {"molecular_target": "Aldehyde dehydrogenase, mitochondrial (Homo sapiens) (UniProt P05091)", "assay": "qHTS for Inhibitors of the Aldehyde Dehydrogenase Family (ALDH2) Primary screen (AID 2061308); note: nearly all actives have a fitted effect of over 55% in size"}, "[2]": {"molecular_target": "Retinaldehyde dehydrogenase 3 (Homo sapiens) (UniProt P47895)", "assay": "qHTS for Inhibitors of the Aldehyde Dehydrogenase Family (ALDH1A3) Primary screen (AID 2061315)"}}, "note": "Results filed as inconclusive are left out. Where a call stands in place of a potency, no number is given. The source made the active and inactive calls. Calls come from the whole dose curve; as a rule, active = well fitted curve in the direction sought with a large enough effect; inconclusive = small, poorly fitted or top-dose-only effect, or another doubt; inactive = no such curve, though single readings can be large; an effect the other way counts as inactive or inconclusive.", "data": [{"smiles": "Cc1cc(N[S+](=O)([O-])c2ccc(NC(=O)Cc3ccc(C(F)(F)F)c(F)c3)cc2)no1", "values": [{"measurement": "Potency", "setting": "[1]", "value": "inactive"}, {"measurement": "Potency", "setting": "[2]", "value": "inactive"}]}, {"smiles": "Cc1cc(NC(=O)Nc2nnc(-c3cccnc3)s2)ccc1Br", "values": [{"measurement": "Potency", "setting": "[1]", "value": "inactive"}, {"measurement": "Potency", "setting": "[2]", "value": "inactive"}]}, {"smiles": "Fc1cc(Cl)cc(-c2ccc(CNc3nc(-c4ccccc4C(F)(F)F)nc4ccccc34)cc2)c1", "values": [{"measurement": "Potency", "setting": "[1]", "value": "inactive"}, {"measurement": "Potency", "setting": "[2]", "value": "inactive"}]}, {"smiles": "Cc1ccc(S(=O)(=O)N2CCN(c3nc(C#N)nc4ccccc34)CC2)cc1", "values": [{"measurement": "Potency", "setting": "[1]", "value": "inactive"}, {"measurement": "Potency", "setting": "[2]", "value": "inactive"}]}, {"smiles": "N#CC1=C(Nc2nc3ccccc3o2)OC2=C(C(=O)CCC2)C1c1[nH]ncc1Cl", "note": "(configuration not stated)", "values": [{"measurement": "Potency", "setting": "[1]", "value": "inactive"}, {"measurement": "Potency", "setting": "[2]", "value": "inactive"}]}, {"smiles": "O=C1CCCC2=C1C(c1ncccc1C(F)(F)F)N=C(Nc1nc3ccccc3o1)N2", "note": "(configuration not stated)", "values": [{"measurement": "Potency", "setting": "[1]", "value": "inactive"}, {"measurement": "Potency", "setting": "[2]", "value": "inactive"}]}, {"smiles": "COc1ccc(S(=O)(=O)N2CCN(S(=O)(=O)c3ccc(OC)cc3)CC2)cc1", "values": [{"measurement": "Potency", "setting": "[1]", "value": "inactive"}, {"measurement": "Potency", "setting": "[2]", "value": "inactive"}]}, {"smiles": "O=S(=O)(c1ccc2c(c1)OCCO2)N1CCCN(S(=O)(=O)c2c(F)cccc2F)CC1", "values": [{"measurement": "Potency", "setting": "[1]", "value": "inactive"}, {"measurement": "Potency", "setting": "[2]", "value": "inactive"}]}, {"smiles": "C=C1C(=O)O[C@H]2/C=C(/C)[C@@H](OC(C)=O)C/C=C(\\C)C[C@@H](OC(=O)/C(=C/C)COC(=O)/C(=C/C)CO)[C@@H]12", "values": [{"measurement": "Potency", "setting": "[1]", "value": "inactive"}, {"measurement": "Potency", "setting": "[2]", "value": "inactive"}]}, {"smiles": "Cc1cnc(-c2ccccc2C(C)O)nc1NCc1ccc(-c2cccnc2)cc1", "note": "(configuration not stated)", "values": [{"measurement": "Potency", "setting": "[1]", "value": "inactive"}, {"measurement": "Potency", "setting": "[2]", "value": "inactive"}]}, {"smiles": "COc1ccc(C2=Nn3c(nnc3-c3ccccc3C(F)(F)F)SC2)cc1O[C@H]1CCOC1", "values": [{"measurement": "Potency", "setting": "[1]", "value": "inactive"}, {"measurement": "Potency", "setting": "[2]", "value": "inactive"}]}, {"smiles": "Cc1cc(C)nc(NC(=S)N2CCN(c3nnc(C(F)(F)F)s3)CC2)c1", "values": [{"measurement": "Potency", "setting": "[1]", "value": "inactive"}, {"measurement": "Potency", "setting": "[2]", "value": "inactive"}]}, {"smiles": "Cc1nc(-c2ccc([S+](=O)([O-])N3CCN([S+](=O)([O-])c4c(F)cccc4F)CC3)s2)cs1", "values": [{"measurement": "Potency", "setting": "[1]", "value": "inactive"}, {"measurement": "Potency", "setting": "[2]", "value": "inactive"}]}, {"smiles": "O=C(Nc1ccc(-c2nc3ccccc3[nH]2)cc1)c1ccc2n[nH]nc2c1", "values": [{"measurement": "Potency", "setting": "[1]", "value": "inactive"}, {"measurement": "Potency", "setting": "[2]", "value": "inactive"}]}, {"smiles": "O=C1CCCC2=C1C(c1[nH]ncc1Cl)NC(=NCc1cccnc1)N2", "note": "(configuration not stated)", "values": [{"measurement": "Potency", "setting": "[1]", "value": "inactive"}, {"measurement": "Potency", "setting": "[2]", "value": "inactive"}]}, {"smiles": "CCN(CC)CCCC(C)n1c(-c2ccccc2)nc2c(NCCO)nc(C)nc21", "note": "(configuration not stated)", "values": [{"measurement": "Potency", "setting": "[1]", "value": "inactive"}, {"measurement": "Potency", "setting": "[2]", "value": "inactive"}]}, {"smiles": "CC(=O)N1CCN(C(=O)COC(=O)c2ccc([S+](C)(=O)[O-])c([N+](=O)[O-])c2)CC1", "values": [{"measurement": "Potency", "setting": "[1]", "value": "inactive"}, {"measurement": "Potency", "setting": "[2]", "value": "inactive"}]}, {"smiles": "CC(C)c1ccccc1-c1nc(NCc2ccc(-c3cccnc3)cc2)c2ccccc2n1", "values": [{"measurement": "Potency", "setting": "[1]", "value": "inactive"}, {"measurement": "Potency", "setting": "[2]", "value": "inactive"}]}, {"smiles": "c1ccc(-c2nc(NCc3ccc(-c4cccnc4)cc3)c3ccccc3n2)cc1", "values": [{"measurement": "Potency", "setting": "[1]", "value": "inactive"}, {"measurement": "Potency", "setting": "[2]", "value": "inactive"}]}, {"smiles": "Cc1ccc(OCCn2c(CCNC(=O)C3CCCCCC3)nc3ccccc32)cc1", "values": [{"measurement": "Potency", "setting": "[1]", "value": "inactive"}, {"measurement": "Potency", "setting": "[2]", "value": "inactive"}]}, {"smiles": "COc1ccc(C2=Nn3c(nnc3-c3ccccc3C(F)(F)F)SC2)cc1OC1CCOC1", "note": "(configuration not stated)", "values": [{"measurement": "Potency", "setting": "[1]", "value": "inactive"}, {"measurement": "Potency", "setting": "[2]", "value": "inactive"}]}, {"smiles": "C=Cc1cc(F)c(S(=O)(=O)N2CCN(S(=O)(=O)c3ccc4c(c3)OCCO4)CC2)cc1F", "values": [{"measurement": "Potency", "setting": "[1]", "value": "inactive"}, {"measurement": "Potency", "setting": "[2]", "value": "inactive"}]}, {"smiles": "Cc1cc(C)nc(/N=C(\\NC#N)N2CCN(c3cccc(C(F)(F)F)c3)CC2)c1", "values": [{"measurement": "Potency", "setting": "[1]", "value": "inactive"}, {"measurement": "Potency", "setting": "[2]", "value": "inactive"}]}, {"smiles": "N#Cc1no[n+]([O-])c1-c1ccccc1", "values": [{"measurement": "Potency", "setting": "[1]", "value": "inactive"}, {"measurement": "Potency", "setting": "[2]", "value": "inactive"}]}, {"smiles": "COc1ccc(C(=O)Oc2ccc(-c3nc4ccccc4[nH]3)cc2)cc1OC", "values": [{"measurement": "Potency", "setting": "[1]", "value": "inactive"}, {"measurement": "Potency", "setting": "[2]", "value": "inactive"}]}, {"smiles": "COc1ccc(-c2ccc3ncnc(NCC4CCCO4)c3c2)cc1OC", "note": "(configuration not stated)", "values": [{"measurement": "Potency", "setting": "[1]", "value": "inactive"}, {"measurement": "Potency", "setting": "[2]", "value": "inactive"}]}, {"smiles": "Cc1cnc(-c2ccccc2C(C)C)nc1NCC1CCN(C)CC1", "values": [{"measurement": "Potency", "setting": "[1]", "value": "inactive"}, {"measurement": "Potency", "setting": "[2]", "value": "inactive"}]}, {"smiles": "O=C1CCCC2=C1C(c1[nH]ncc1Cl)N=C(Nc1ccn[nH]1)N2", "note": "(configuration not stated)", "values": [{"measurement": "Potency", "setting": "[1]", "value": "inactive"}, {"measurement": "Potency", "setting": "[2]", "value": "inactive"}]}, {"smiles": "Cc1nc(C)c2c(n1)N(Cc1ccc(-c3ccccc3-c3nn[nH]n3)cc1)C(=O)CC2", "values": [{"measurement": "Potency", "setting": "[1]", "value": "inactive"}, {"measurement": "Potency", "setting": "[2]", "value": "inactive"}]}, {"smiles": "O=c1c2ccccc2nc2sc(Nc3ccc(Br)cc3)nn12", "values": [{"measurement": "Potency", "setting": "[1]", "value": "inactive"}, {"measurement": "Potency", "setting": "[2]", "value": "inactive"}]}, {"smiles": "O=C1CCc2cc(S(=O)(=O)Nc3cccc4ccccc34)ccc2N1", "values": [{"measurement": "Potency", "setting": "[1]", "value": "inactive"}, {"measurement": "Potency", "setting": "[2]", "value": "inactive"}]}]}
